Source: PubChem BioAssay
The source made the active and inactive calls. Unless noted, no rule for the calls is given here.

Experiments:
[1] = system: Wnt5a (protein binding on small-molecule microarray); assay: Wnt5a binders on small-molecule microarray, primary screen, biophysical, 635/667 nm fluorescence (AID 1142); settings: 635 nm fluorescence, higher = more signal;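 also: fluorescence read at 667 nm with signal to noise per printed feature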
[2] = cell viability in Huh7 cells, primary screen, cytotoxicity control for HCV replication inhibitor project, CellTiter-Glo luminescence, basal, 48 h (AID 1143); settings: Huh7 HCV replicon, higher = more signal, called active from +8 up or from −8 down;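 also: Huh7 hepatoma cells carrying a hepatitis C replication reporter with no stimulus; test concentration not given here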
[3] = P. aeruginosa biofilm formation inhibitors, primary screen, PAO1 strain, BacTiter-Glo luminescence, LB-PBS (AID 1144); settings: 12 h, higher = more signal
[4] = CREB reporter modulators without forskolin, primary screen, cell-based, PC12, CRE-LacZ reporter, unstimulated (AID 1145); settings: no forskolin, luminescence, 4.5 h, higher = more signal, called active from +8 up or from −8 down
[5] = CREB reporter modulators under forskolin, primary screen, cell-based, PC12, CRE-LacZ reporter, forskolin-stimulated (AID 1146); settings: luminescence, 4.5 h, higher = more signal, called active from +8 up or from −8 down;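 also: PC12 cells with 6xCRE LacZ reporter stimulated by forskolin 10 µM; beta-galactosidase reporter signal reflecting CREB driven transcription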
[6] = target: Streptavidin (Streptomyces avidinii) (UniProt P22629); assay: streptavidin binders on small-molecule microarray, primary screen, artefact control for SMM compound annotation, biophysical, 635/667 nm fluorescence (AID 1147); settings: streptavidin binding, higher = more signal;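 also: signal reflects streptavidin binding to arrayed compounds as a control protein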
[7] = small-molecule binders of probe aInhba, primary screen, biochemical, small-molecule microarray, 635/667 nm fluorescence (AID 1148); settings: higher = more signal;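 also: score merges 667nm spot fluorescence with signal-to-noise for antibody binding to printed compounds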
[8] = target: Torsin-1A (Homo sapiens) (UniProt O14656); assay: torsin A binders from cell lysate, primary screen, small-molecule microarray, wild-type, 635/667 nm (AID 1149); settings: COS7 hTOR1A-WT lysate, 635 nm fluorescence, higher = more signal
[9] = target: Torsin-1A (Homo sapiens) (UniProt O14656); assay: small-molecule binders of mutant TOR1A in lysate, primary screen, cell lysate, small-molecule microarray, COS7 lysate, 635/667 nm fluorescence (AID 1150); settings: COS7 hTOR1A mutant lysate, 635 nm fluorescence, higher = more signal;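 also: score pools 667 nm emission and signal to noise measuring lysate protein binding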
[10] = system: Sonic hedgehog protein (Shh); assay: small-molecule binders of Shh protein, primary screen, biochemical, small-molecule microarray, 635/667 nm fluorescence (AID 1151); settings: small-molecule microarray binding, 635 nm fluorescence; higher = more signal;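 also: Shh protein binding to compounds spotted on small-molecule microarray slides; score combines spot fluorescence intensity with signal-to-noise across triplicate slides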
[11] = E. coli DRC41 culture turbidity changes, primary screen, E. coli filamentation inducer project, strain DRC41, OD650, 48 h (AID 1152);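 also: E. coli MC1000 strain DRC41 lacking acrAB efflux pump and sulA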; settings: E. coli DRC41 (acrAB sulA), higher = more signal, called active from +8 up or from −8 down
[12] = small-molecule binders of probe aLefty1, primary screen, biochemical, small-molecule microarray, 635/667 nm fluorescence (AID 1153); settings: higher = more signal;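 also: score merges spot fluorescence with signal-to-noise ratio from the scanned slide images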
[13] = PSAC antagonists in infected red cells, primary screen, cell-based, P. falciparum Indochina, OD700, 1 h (AID 1154); settings: P. falciparum Indochina infected RBC osmotic lysis, higher = more signal, called active from +8 up or from −8 down
[14] = PSAC antagonists in infected red cells, primary screen, cell-based, P. falciparum Indochina, OD700, 2 h (AID 1155);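 also: lysis reports solute entry through the parasite surface anion channel PSAC; channel blockers reduce lysis of infected cells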; settings: P. falciparum Indochina infected erythrocytes, osmotic lysis OD700; higher = more signal, called active from +8 up or from −8 down
[15] = osmotic lysis modulators in infected erythrocytes, primary screen, PSAC antagonist project, cell-based, P. falciparum Indochina, OD700, 3 h (AID 1156); settings: higher = more signal, called active from +8 up or from −8 down
[16] = PSAC antagonists in infected red cells, primary screen, cell-based, P. falciparum Indochina, OD700, 18 h (AID 1157); settings: P. falciparum Indochina infected erythrocytes, osmotic lysis OD700, 18 h; higher = more signal, called active from +8 up or from −8 down
[17] = modulators of S6 phosphorylation in cells, primary screen, cell-based, A549, cytoblot, luminescence, serum-stimulated (AID 1158); settings: A549 phospho-S6 cytoblot, 5 h, higher = more signal;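 also: serum-stimulated A549 lung adenocarcinoma cells; signal is phosphorylated S6 detected by cytoblot immunostaining with HRP secondary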
[18] = target: NADPH oxidase 2 (Homo sapiens) (UniProt P04839); assay: NOX2-dependent H2O2 signal modulators, primary screen, NOX inhibitor project, cell-based, HEK293-NOX2, PMA-stimulated, Amplex Red fluorescence (AID 1159); settings: 45 min, higher = more signal, called active from +8 up or from −8 down; also: test concentration not given here
[19] = target: NADPH oxidase 4 (Homo sapiens) (UniProt Q9NPH5); assay: NOX4-dependent H2O2 signal modulators, primary screen, NOX inhibitor project, cell-based, HEK293-NOX4, tetracycline-induced, Amplex Red fluorescence (AID 1160); settings: 45 min, higher = more signal, called active from +8 up or from −8 down
[20] = target: NADPH oxidase 5 (Homo sapiens) (UniProt Q96PH1); assay: NOX5-dependent H2O2 signal modulators, primary screen, NOX inhibitor project, cell-based, HEK293-NOX5, Amplex Red fluorescence (AID 1161); settings: HEK293-NOX5, ionomycin, 45 min, higher = more signal
NADPH oxidase 5 (Homo sapiens), sequence (Q96PH1 whole entry, looked up): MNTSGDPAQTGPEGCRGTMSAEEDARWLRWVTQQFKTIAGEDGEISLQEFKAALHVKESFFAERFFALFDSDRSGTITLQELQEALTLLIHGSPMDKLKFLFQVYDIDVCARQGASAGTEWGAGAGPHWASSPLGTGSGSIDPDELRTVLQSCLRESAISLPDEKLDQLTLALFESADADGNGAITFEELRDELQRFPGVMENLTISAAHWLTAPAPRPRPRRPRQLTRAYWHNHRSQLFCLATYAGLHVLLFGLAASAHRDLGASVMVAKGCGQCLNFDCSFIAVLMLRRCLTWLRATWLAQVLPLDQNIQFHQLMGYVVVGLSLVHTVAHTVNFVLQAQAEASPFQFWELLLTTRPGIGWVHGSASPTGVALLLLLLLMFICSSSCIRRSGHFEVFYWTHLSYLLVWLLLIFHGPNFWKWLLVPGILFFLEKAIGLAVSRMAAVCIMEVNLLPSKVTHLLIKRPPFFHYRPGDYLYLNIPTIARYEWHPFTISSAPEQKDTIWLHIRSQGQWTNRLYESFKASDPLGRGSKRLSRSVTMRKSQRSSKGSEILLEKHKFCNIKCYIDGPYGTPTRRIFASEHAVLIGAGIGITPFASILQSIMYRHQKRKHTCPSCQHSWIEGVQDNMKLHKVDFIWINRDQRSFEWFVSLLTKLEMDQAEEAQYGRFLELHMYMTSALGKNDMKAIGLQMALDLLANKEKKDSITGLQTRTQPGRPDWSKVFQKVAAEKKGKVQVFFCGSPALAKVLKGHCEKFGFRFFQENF

Torsin-1A (Homo sapiens), sequence (O14656 whole entry, looked up): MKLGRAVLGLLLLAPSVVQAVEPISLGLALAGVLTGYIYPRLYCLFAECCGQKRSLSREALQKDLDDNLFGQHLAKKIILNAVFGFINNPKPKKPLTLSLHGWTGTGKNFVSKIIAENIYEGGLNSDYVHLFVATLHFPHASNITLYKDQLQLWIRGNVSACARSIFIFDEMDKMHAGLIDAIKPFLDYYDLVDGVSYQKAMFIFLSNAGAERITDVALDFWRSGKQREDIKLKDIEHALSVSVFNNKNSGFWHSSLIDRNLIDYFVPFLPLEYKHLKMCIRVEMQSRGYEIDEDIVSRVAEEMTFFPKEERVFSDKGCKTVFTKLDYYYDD
Streptavidin (Streptomyces avidinii), sequence (P22629 whole entry, looked up): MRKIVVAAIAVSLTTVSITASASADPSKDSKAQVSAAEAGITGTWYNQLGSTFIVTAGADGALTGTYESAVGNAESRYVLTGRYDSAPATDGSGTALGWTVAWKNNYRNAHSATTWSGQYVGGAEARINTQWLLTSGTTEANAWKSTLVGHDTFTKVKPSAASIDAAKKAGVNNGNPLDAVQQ
NADPH oxidase 4 (Homo sapiens), sequence (Q9NPH5 whole entry, looked up): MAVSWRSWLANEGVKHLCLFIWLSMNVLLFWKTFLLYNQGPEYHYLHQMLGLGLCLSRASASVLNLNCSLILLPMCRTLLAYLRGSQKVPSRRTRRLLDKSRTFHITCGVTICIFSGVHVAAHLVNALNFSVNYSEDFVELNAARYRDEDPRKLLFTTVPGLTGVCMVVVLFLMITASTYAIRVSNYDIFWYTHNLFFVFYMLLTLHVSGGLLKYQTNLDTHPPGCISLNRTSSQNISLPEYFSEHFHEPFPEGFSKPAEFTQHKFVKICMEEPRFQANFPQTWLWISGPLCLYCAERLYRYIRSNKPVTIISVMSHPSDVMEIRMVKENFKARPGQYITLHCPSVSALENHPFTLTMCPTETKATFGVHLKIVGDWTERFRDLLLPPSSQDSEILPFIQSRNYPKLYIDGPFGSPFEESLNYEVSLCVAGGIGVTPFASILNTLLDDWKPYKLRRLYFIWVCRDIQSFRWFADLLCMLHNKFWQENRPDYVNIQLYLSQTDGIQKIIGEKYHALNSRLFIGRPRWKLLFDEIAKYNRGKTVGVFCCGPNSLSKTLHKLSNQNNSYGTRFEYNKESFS
NADPH oxidase 2 (Homo sapiens), sequence (P04839 whole entry, looked up): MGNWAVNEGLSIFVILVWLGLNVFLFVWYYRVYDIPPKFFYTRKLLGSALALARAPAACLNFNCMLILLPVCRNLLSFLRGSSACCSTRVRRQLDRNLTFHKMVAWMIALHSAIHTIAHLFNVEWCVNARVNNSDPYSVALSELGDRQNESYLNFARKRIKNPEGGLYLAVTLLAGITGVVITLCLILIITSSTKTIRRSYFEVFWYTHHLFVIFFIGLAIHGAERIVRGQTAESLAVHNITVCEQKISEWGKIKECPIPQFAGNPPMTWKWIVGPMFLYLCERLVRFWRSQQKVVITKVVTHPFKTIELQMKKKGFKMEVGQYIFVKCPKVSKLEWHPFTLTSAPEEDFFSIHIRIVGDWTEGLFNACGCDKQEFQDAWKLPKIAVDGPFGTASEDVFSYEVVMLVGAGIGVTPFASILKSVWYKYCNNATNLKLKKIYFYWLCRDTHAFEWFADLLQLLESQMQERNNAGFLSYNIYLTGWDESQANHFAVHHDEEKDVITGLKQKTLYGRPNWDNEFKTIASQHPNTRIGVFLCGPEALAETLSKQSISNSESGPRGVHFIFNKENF

SMILES | composite z-score [1] | z-score [2] | z-score [3] | z-score [4] | z-score [5] | composite z-score [6] | composite z-score [7] | composite z-score [8] | composite z-score [9] | composite z-score [10] | z-score [11] | composite z-score [12] | z-score [13] | z-score [14] | z-score [15] | z-score [16] | z-score [17] | z-score [18] | z-score [19] | z-score [20]
CC(C)C[C@@H]1NC(=O)[C@@]23C(=O)N[C@@H](Cc4ccccc4)C2[C@H](C)[C@@]2(C)O[C@H]2C3/C=C/C/C=C\CNC(=O)[C@@H](C)NC1=O (stereo not given in full) | -0.336 | -0.611 (inactive) | -0.944 (inactive) | 0.662 (inactive) | -0.268 (inactive) | -0.823 | -0.348 | 0.056 | -0.196 | 1.29 | 0.767 (inactive) | -0.444 | 0.961 (inactive) | -1.13 (inactive) | -0.826 (inactive) | -0.967 (inactive) | 0.338 | 0.848 (inactive) | 1.65 (inactive) | 0.953
O=C1C2C=CC(C(O)C=Cc3ccc([N+](=O)[O-])cc3)N(Nc3ccccc3)C2C(=O)N1c1ccccc1 (stereo not given) | 0.264 | -0.132 (inactive) | -0.633 (inactive) | -0.143 (inactive) | -0.148 (inactive) | 1.53 | 0.117 | -0.283 | 0.0565 | 0.0063 | -0.323 (inactive) | 0.424 | 11 (active) | 2.2 (inactive) | 0.478 (inactive) | 1.81 (inactive) | -0.914 | -1.72 (inactive) | -2.96 (inactive) | -2.32
O=C1C2C=CC(C(O)c3cccc(O)c3)N(Nc3ccccc3)C2C(=O)N1c1ccccc1 (stereo not given) | -0.105 | -2.93 (inactive) | -1.06 (inactive) | -0.14 (inactive) | 1.37 (inactive) | 0.318 | -0.0645 | -0.338 | -0.283 | -0.461 | -1.09 (inactive) | 0.315 | 6.48 (inactive) | 0.214 (inactive) | 0.185 (inactive) | 0.115 (inactive) | 0.109 | -3.44 (inactive) | -6.62 (inactive) | -6.85
C=C(CCCC)C(=O)CC[C@H](OC(C)=O)c1ccc(OCCO)cc1 | -0.624 | -7.16 (inactive) | -1.17 (inactive) | 5.09 (inactive) | -0.361 (inactive) | 0.519 | -0.308 | -0.822 | -0.514 | -0.0938 | 2.2 (inactive) | -0.316 | 11.3 (active) | 0.316 (inactive) | 1.61 (inactive) | -0.623 (inactive) | 2 | -3.16 (inactive) | -1.5 (inactive) | -3.11
CC(C)C(=C=CC[C@H](O)c1cccc(OCCO)c1)CCO | 0.299 | -1.25 (inactive) | -0.461 (inactive) | 6.6 (inactive) | -0.253 (inactive) | -0.669 | -0.224 | -0.513 | 0.15 | 0.688 | 1.09 (inactive) | -0.116 | 1.77 (inactive) | -1.04 (inactive) | -1.42 (inactive) | -1.95 (inactive) | 0.28 | -0.24 (inactive) | 0.17 (inactive) | -1.29
CCOC(=O)C1=C[C@@H](c2ccccc2)N(S(=O)(=O)c2ccc(C)cc2)[C@H]1c1ccccc1 | 0.202 | -1.91 (inactive) | -0.42 (inactive) | -0.275 (inactive) | 0.294 (inactive) | 1.1 | 0.0925 | 0.0157 | 0.176 | 0.212 | -0.388 (inactive) | 0.119 | 13.8 (active) | 2.21 (inactive) | -0.657 (inactive) | 0.708 (inactive) | -0.8 | -0.395 (inactive) | -0.395 (inactive) | 0.565
O=C1[C@@H]2[C@@H](CC(COc3ccccc3)=C3[C@@H](CCc4ccccc4)OB(O)C[C@@H]32)C(=O)N1Cc1ccccc1 | -0.0294 | -1.91 (inactive) | 0.132 (inactive) | 1.94 (inactive) | -1.12 (inactive) | 0.376 | -0.0161 | 0.0258 | 0.256 | 0.919 | -1.45 (inactive) | 0.0089 | 11.2 (active) | 2.04 (inactive) | -0.791 (inactive) | 0.82 (inactive) | 0.17 | -0.0449 (inactive) | -0.128 (inactive) | -0.199
O=C1N[C@@H](Cc2ccccc2)C(=O)N2[C@@H]1C[C@@H](C(=O)O)[C@H]2c1ccc(O)cc1 | 0.391 | -0.477 (inactive) | 0.106 (inactive) | 0.692 (inactive) | -0.789 (inactive) | 0.0885 | 0.25 | 0.574 | 0.533 | 2.02 | 1.13 (inactive) | 0.47 | 6.71 (inactive) | 1.04 (inactive) | -2.73 (inactive) | 0.595 (inactive) | -0.0505 | -6.08 (inactive) | -4.88 (inactive) | -2.63
